The source of these data is PubChem BioAssay (EPA / NIEHS).

Each structure is given as a SMILES string. “And” between values parts separate entries of the source, which are not always exact repeats. Equal entries are not always repeated. A structure can be active in one record and inactive in another. The source made the active and inactive calls. Rule for the calls: active = hit-call score of the fitted dose curve at least 0.9, where 1 is the maximum; inactive = score below 0.9.

The term AC50 denotes the concentration giving half of the maximal activity seen.

Read-out in test [1]: Cyclin D1 (CCND1), CCND1 (gene 595)
Nature of the test: LTEA_HepaRG_CCND1: Life Technologies and Expression Analysis (LTEA) Assay for Cyclin D1 (CCND1) using HepaRG (AID 2283451).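 For AC50: differentiated human HepaRG liver cells in serum-free induction medium; TaqMan qRT-PCR transcript level normalised to ACTB GAPDH and POLR2A housekeeping genes.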 The settings on record: mRNA level, 48 h; actives raise or lower the signal. The method in brief:
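Expression of CCND1 was quantified by qRT-PCR on Fluidigm arrays using ACTB, GAPDH and POLR2A as reference genes. HepaRG cultures, plated 48 h beforehand, were dosed for 48 h at up to 100 uM (half-log, 8 points) in 0.5% DMSO.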

Read-out in test [2]: catalase (CAT), CAT (gene 847)
Nature of the test: LTEA_HepaRG_CAT: Life Technologies and Expression Analysis (LTEA) Assay for catalase (CAT) using HepaRG (AID 2283452). The settings on record: mRNA level, 48 h; actives raise or lower the signal. In short, it runs like this: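 Expression of CAT was quantified by TaqMan qRT-PCR with ACTB/GAPDH/POLR2A normalization after 48 h chemical exposure of HepaRG. Eight-point half-log series, top 100 uM, in 0.5% DMSO; gain or loss fitted against vehicle.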

Read-out in test [3]: flavin-containing dimethylaniline monooxygenases 3 (FMO3), FMO3 (gene 2328)
Put plainly: LTEA_HepaRG_FMO3: Life Technologies and Expression Analysis (LTEA) Assay for flavin-containing dimethylaniline monooxygenases 3 (FMO3) using HepaRG (AID 2283453).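 For AC50: differentiated human HepaRG liver cells in serum-free induction medium.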 The settings on record: mRNA level, 48 h; actives raise or lower the signal. In short, it runs like this:
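FMO3 transcript quantified by TaqMan qRT-PCR against three housekeeping genes after 48 h chemical exposure of HepaRG cells. Eight-point half-log series, top 100 uM, 0.5% DMSO vehicle; phenobarbital 1mM induction control; up- or down-regulation fitted.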

Read-out in test [4]: Cytochrome P450 (CYP1A1), CYP1A1 (gene 1543)
Put plainly: LTEA_HepaRG_CYP1A1: Life Technologies and Expression Analysis (LTEA) Assay for Cytochrome P450 (CYP1A1) using HepaRG (AID 2283454). The settings on record: mRNA level, 48 h; actives raise or lower the signal. In short, it runs like this:
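CYP1A1 transcript levels measured by Fluidigm qRT-PCR against three housekeeping genes, 48 h after chemical dosing of human HepaRG cells (highest concentration 100 uM, half-log steps, 0.5% DMSO vehicle). Gain or loss of signal fitted relative to DMSO.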

Read-out in test [5]: CFLAR gene, CFLAR (gene 8837)
Nature of the test: LTEA_HepaRG_CFLAR: Life Technologies and Expression Analysis (LTEA) Assay for CFLAR gene using HepaRG (AID 2283455). The note with it: mRNA level, 48 h; actives raise or lower the signal. The method in brief: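 Transcript level by qRT-PCR (normalized to ACTB, GAPDH and POLR2A) after 48 h chemical exposure of HepaRG cells, top concentration 100 uM with half-log steps, 0.5% DMSO vehicle, duplicates; fitted bidirectionally against DMSO baseline.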

Read-out in test [6]: Forkhead box O1 (FOXO1), FOXO1 (gene 2308)
Nature of the test: LTEA_HepaRG_FOXO1: Life Technologies and Expression Analysis (LTEA) Assay for Forkhead box O1 (FOXO1) using HepaRG (AID 2283456). The settings on record: mRNA level, 48 h; actives raise or lower the signal. The method in brief:
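FOXO1 transcript quantified by qRT-PCR after 48 h chemical exposure (top 100 uM, half-log steps, 0.5% DMSO) of HepaRG cells, housekeeping-normalized (ACTB/GAPDH/POLR2A). Changes fitted in both directions relative to vehicle.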

Test [7] is described as follows: CEETOX_H295R_TESTO: CeeTox H295R High-throughput Steroidogenesis Assay for Testosterone (TESTO) (AID 2283457). The note with it: actives raise or lower the signal. How it is done: CEETOX_H295R is a cell-based, multiplexed-readout assay that uses H295R, a human adrenal gland cell line, with measurements taken at 48 hours after chemical dosing in a 96-well plate.CEETOX_H295R_TESTO is one of 23 assay component(s) measured or calculated from the CEETOX_H295R assay. It is designed to make measurements of hormone induction, a form of inducible reporter, as detected with […] by HPLC-MS-MS technology.Data from the assay component CEETOX_H295R_TESTO was analyzed into 1 assay endpoint. This assay endpoint, CEETOX_H295R_TESTO, was analyzed with bidirectional fitting relative to DMSO as the negative control and baseline of activity. Using a type of inducible reporter, gain or loss-of-signal activity using HPLC-MS-MS was used to understand synthesis of Testosterone in H295R cell line at 48hr of chemical exposure. To generalize the intended target to other relatable targets, this assay endpoint is annotated to the steroid hormone intended target family, where the subfamily is androgens.
Cell culture and media preparation procedures were conducted in accordance with OECD Test No. 456 guidelines, with minor modifications. H295R cells (ATCC CRL-2128) were expanded for 5 passages and frozen in batches in liquid nitrogen. Prior to the steroidogenesis assay, H295R cells were thawed and passed at least 4 times. The maximum passage was 10. Cells were maintained in a 1:1 mixture of DMEM/F12 supplemented with 5ml/L ITS+ Premix (BD Bioscience) and 12.5 ml/L Nu-Serum (BD Bioscience). After seeding cells into 96-well plates at 50-60% confluency, cells were allowed to adhere overnight. […] Test chemicals were incubated for 48 hours, then the medium was removed and split into 2 vials containing approximately 75uL each, and stored at -80 C prior to hormone analysis. For steroid quantification, media samples were shipped to OpAns, LLC (Durham, NC) on dry ice, and samples were thawed to room temperature prior to liquid-liquid extraction. Steroid hormones were extracted from media samples using methyl tertbutyl ether (MTBE). An extra derivatization with dansyl chloride was included for estrogen (estrone and estradiol) detection only. Steroid hormones were separated by HPLC, eluted using a reverse phase C18 gradient with electrospray positive ionization, followed by quantification by tandem mass spectrometry (MS/MS). Data were acquired on a MassHunter Workstation Acquisition version B03.01 (Agilent Technologies, Inc.) and processed using MassHunter Quantitative Analysis for QQQ. Accuracy was determined for each hormone analyte from 3 standards to determine upper and lower limits of quantification (ULOQ and LLOQ, respectively) using a 7-point standard curve. Precision and accuracy of the extraction and quantification methods were calculated as the percent relative standard deviation (%RSD) of the spiked standards and percent spiked standard recovered, respectively. […] Test medium was removed following chemical exposure, and cell viability was evaluated in the same wells by MTT. MTT procedures were as follows: after removal of test medium, 500 uL of 0.5 mg/ml of 3-[4,5-dimethylthiazol-2-y]2,5-diphenyltetrazoliumbromide solution was added to the cells. Following a 4-hour incubation at 37 C and 5% CO2 to allow formazan-crystal formation, the MTT solution was removed and blue formazan salt crystals were solubilized using 500uL anhydrous isopropanol with shaking for 20 minutes. Absorbance was read at 570 and 650nm using a Packard Fusion microplate reader. Background correction of absorbance units was used to determine percent change relative to controls. […] When a test chemical reduced cell viability to 20% - 70%, the test chemical was diluted 10-fold and re-evaluated, but if cell viability was <20%, then the test chemical was diluted 100-fold and re-evaluated. Test chemical dilutions were made until cell viability was >/=70%. MTT assays were also conducted for duplicates of all concentrations of chemicals tested in concentration-response studies. […]

Read-out in test [8]: growth arrest and DNA damage 45 (GADD45A), GADD45A (gene 1647)
Nature of the test: LTEA_HepaRG_GADD45A: Life Technologies and Expression Analysis (LTEA) Assay for growth arrest and DNA damage 45 (GADD45A) using HepaRG (AID 2283458). The settings on record: mRNA level, 48 h; actives raise or lower the signal. The method in brief: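 Transcript induction or loss, quantified by TaqMan qRT-PCR against three housekeeping genes, is the read-out. HepaRG cells received chemicals for 48 h across eight half-log concentrations from 100 uM in 0.5% DMSO; gain and loss fitted relative to DMSO.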

Read-out in test [9]: Forkhead box O3 (FOXO3), FOXO3 (gene 2309)
Nature of the test: LTEA_HepaRG_FOXO3: Life Technologies and Expression Analysis (LTEA) Assay for Forkhead box O3 (FOXO3) using HepaRG (AID 2283459). The note with it: mRNA level, 48 h; actives raise or lower the signal. In short, it runs like this: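 FOXO3 transcript measured by qRT-PCR (normalized to ACTB, GAPDH, POLR2A) after 48 h exposure of HepaRG cells in serum-free induction medium. Duplicates, eight half-log concentrations up to 100 uM, 0.5% DMSO; gain or loss fitted against DMSO.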

Read-out in test [10]: ABC Transporter (ABCB1), ABCB1 (gene 5243)
Put plainly: LTEA_HepaRG_ABCB1: Life Technologies and Expression Analysis (LTEA) Assay for ABC Transporter (ABCB1) using HepaRG (AID 2283460). The settings on record: mRNA level, 48 h; actives raise or lower the signal. The method in brief:
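ABCB1 transcript level measured by TaqMan qRT-PCR against three housekeeping genes after 48 h chemical exposure of differentiated HepaRG cells. Top concentration 100 uM, half-log steps, eight points, 0.5% DMSO vehicle; bidirectional fit relative to DMSO.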

In the case of `Cc1cc(Cl)ccc1OCC(=O)O`, the result in [1], in test [2], in test [3], in test [5], in test [6] and in test [7] was inactive. For the same compound, the result in [8], in test [9] and in test [10] was inactive. The half-maximal activity concentration (AC50) in [4] was 50 µM (active).
Take `CO/C=C(/C(=O)OC)c1ccccc1Oc1cc(Oc2ccccc2C#N)ncn1`: the AC50 in test [1] is 12.6 µM (active); in test [2], 75.5 µM (active) and 69.5 µM (active) and 74.7 µM (active); in test [3], 79.3 µM (active) and 78.7 µM (active) and 76.5 µM (active); in [4], 27 µM (active) and 25.2 µM (active) and 19 µM (active); in [5], 30.5 µM (active); in [6], 77.3 µM (active) and 70.5 µM (active) and 71.8 µM (active). For the same compound, the AC50 in test [8] is 87.3 µM (active) and 74.6 µM (active) and 95.4 µM (active); in [10], 23.5 µM (active). Further, the call in test [1], in [5], in [9] and in test [10] was inactive.
With `O=C(O)c1nc(Cl)ccc1Cl`, the call in test [1], in test [2], in [3], in [4], in test [5] and in test [6] was inactive. For the same compound, the compound was called inactive in test [8], in [9] and in [10]. The AC50 in test [4] was 50 µM (active).
`C=CCC1=C(C)C(OC(=O)C2C(C=C(C)C)C2(C)C)CC1=O` (stereo unspecified): the AC50 is 88.2 µM (active) in test [1]; 83.6 µM (active) and 16.6 µM (active) in test [2]; 80.2 µM (active) in test [3]; 50 µM (active) and 31.8 µM (active) and 35.1 µM (active) in test [4]. In addition, the compound was called inactive in test [1], in test [2], in test [3], in [5], in [6] and in test [8]. Besides, the compound was classed as inactive in test [9] and in [10].
`CCOP(=S)(OCC)SCn1c(=O)oc2cc(Cl)ccc21`: the outcome in test [1], in test [2], in test [3], in [5], in test [6] and in [8] was inactive. For the same compound, the compound was classed as inactive in test [9] and in test [10]. In [4], the half-maximal activity concentration (AC50) is 53.7 µM (active).
Turning to `CCCC1COC(Cn2cncn2)(c2ccc(Cl)cc2Cl)O1` (stereo unspecified), the AC50 in test [1] was 90.2 µM (active); in [2], 37.2 µM (active); in test [3], 34.6 µM (active); in test [4], 40 µM (active); in [5] it was 77.7 µM (active); in test [6], 76.1 µM (active). The AC50 in [8] is 67.2 µM (active). Further, the outcome in test [7], in test [9] and in [10] was inactive.
`CNC(=O)ON=CC(C)(C)SC`: the outcome in test [1], in test [2], in [3], in test [4], in [5] and in [6] was inactive. The call in test [8], in [9] and in test [10] was inactive.
For `OC(c1ccc(Cl)cc1)(c1cncnc1)c1ccccc1Cl` (stereo unspecified), the AC50 in [1] is 50 µM (active); in test [2] it was 87.6 µM (active); in test [3], 77.8 µM (active); in test [4] it was 13 µM (active); in test [6], 79 µM (active); in test [8] it was 72.4 µM (active). For the same compound, in test [10], the AC50 is 28.5 µM (active). The result in [5] and in test [9] was inactive.
